Experimental data reported in PubChem BioAssay AID540303 (National Center for Advancing Translational Sciences (NCATS), 2011).
Hit rate of the full screen: of about 330,000 compounds, about 1,000 (0.3%) were called active. Inconclusive results (about 3%) are left out. The call rests on the fitted dose curve; in most records, active means well fitted inhibition curve with a large enough effect; inconclusive means small, poorly fitted or top-dose-only effect; inactive means no such curve, though single readings can be large or run the other way; tested in mouse RAW 264.7 cells. Many of the other results were omitted from the sample, so actives are more common in it than they were.

experiment: qHTS for Inhibitors of Cell Surface uPA Generation; conditions: cell surface uPA generation assay; series mostly up to 38.3 µM; activity change, negative = inhibition: at the top concentration; further: nearly all actives have a fitted effect of over 55% in size
Source text: The overall objective of this project is to perform a quantitative high throughput screen (qHTS) to identify novel compounds that inhibit the generation of cell surface urokinase activity. The urokinase plasminogen activator (uPA) is one of the two primary endogenous systems that mediate plasminogen activation into plasmin. Members of this system, including uPA and its receptor (uPAR), are overexpressed in several malignant tumors. This system plays a major role in adhesion, migration, invasion and metastasis of cancer cells. Small molecule inhibitors of the uPA system will serve as probes to understand the molecular mechanisms of the uPA cascade and better understanding the microenvironmental circumstances that facilitate the activation of plasminogen by uPA, and finally may provide novel candidate agents for anticancer drug therapy.
[…] […] Upon inhibition of the uPA activation cascade, the subsequent cell surface uPA activity-dependent translocation of LF into the cytoplasm is inhibited. ATP-Lite is used to measure intracellular ATP concentrations, which remain increased if LF entry into the cytoplasm is inhibited. This validation assay was performed using a small set of validation compounds.
NIH Chemical Genomics Center [NCGC]
NIH Molecular Libraries Probe Centers Network [MLPCN]
Assay Submitter (PI): Thomas Bugge, National Institute of Dental and Craniofacial Research, NIH
Cultured RAW 264.7 were dispensed into 1536-well clear bottom, white walled tissue culture plates at a density of 4000 cells/well and were incubated overnight (12-16 h) at 37 C in a 5% CO2 incubator. Serially diluted compounds in 23 nl DMSO were added to cells. […] Compound and reagent-treated plates were incubated for 24 h at 37 C in a 5% CO2 incubator. Perkin Elmer ATPlitetrade mark 1 step (3 ul) was then added to each well. Luminescence was detected using a Perkin Elmer ViewLuxtrade mark plate reader.
1.Dispensing RAW 264.7 cells into 1536-well, white walled tissue culture plates at a density of 4000 cells/well (4 uL).
2.Incubation at 37 C in a 5% CO2 incubator overnight.
3.Serially diluting compounds (1:5 serial dilution; 0.0024 uM to […] final concentration) in 23 nl DMSO.
5.Incubating the compound and reagent-treated plates for 24 hours at 37 C in a 5% CO2 incubator.
6.Adding ATP-Lite (3 ul).
7.Reading plates by ViewLux with an exposure length of 5 seconds.
On the % scale 0 is the no-effect control and ±100 the full control effect; potency means the concentration at half of the fitted maximal effect.

Structure (SMILES)	activity change, negative = inhibition	Potency
COc1ccc(NC(=S)NC2CCS(=O)(=O)C2)cc1 (stereo not drawn)	13.3% (inactive)	
CC(=O)OC1CCC2(C)C(=CCC3C4CC(=O)N(O)C(=O)C4(C)CCC32)C1 (stereo not drawn)	-4.19% (inactive)	
O=C(CC(=O)c1cccnc1)c1ccccc1	-2.47% (inactive)	
COc1cc(SC)ccc1C(=O)Nc1nc(C)cs1		0.891 µM (active)
O=C(NCc1cccc(C(F)(F)F)c1)c1cccc(S(=O)(=O)N2CCN(Cc3ccccc3)CC2)c1	1.34% (inactive)	
Cc1ccc(S(=O)(=O)N2CCC(C(=O)N3CCCCCCC3)CC2)cc1	2.24% (inactive)	
O=C(NCCCN1CCOCC1)c1ccc2c(c1)N(Cc1cccc(F)c1)C(=O)c1ccccc1S2	0.696% (inactive)	
COc1ccc(N=C2C=CC(=O)O2)cc1	-4.89% (inactive)	
c1ccc2c(c1)OC1OC2Oc2ccccc21	12.3% (inactive)	
NC(CSC1(c2ccccc2)c2ccccc2-c2ccccc21)C(=O)O (stereo not drawn)	11.5% (inactive)	
CCCOc1ccc(Cn2ccnc2)cc1[N+](=O)[O-]	11.6% (inactive)	
Cc1ccc(-c2cn3cc(C)ccc3n2)cc1	-13% (inactive)	
CCc1c(Nc2ccccc2Cl)nc(N)[nH]c1=O	-10.9% (inactive)	
CCOc1cccc(SCc2noc(C(=O)NC(C)C)c2C(=O)O)c1	-8.82% (inactive)	
COc1ccc(CNCCCn2cnc3c(OCc4ccccc4)ncnc32)cc1	-11.6% (inactive)	
Cc1c[n+]([O-])ccc1[N+](=O)[O-]	-3.23% (inactive)	
COc1cccc(/C=N/Nc2ccc(Cl)nn2)c1	5.63% (inactive)	
CC(C=Cc1ccccc1)=NNS(=O)(=O)c1ccc([N+](=O)[O-])cc1	-8.61% (inactive)	
CSCCC(NC(=O)COc1ccccc1)C(=O)OCc1ccc(Cl)cc1 (stereo not drawn)	1.9% (inactive)	
O=C1/C(=C\c2ccc(O)cc2)CCC1CNc1ccc(Cl)cc1 (stereo not drawn)	-11.8% (inactive)	
Clc1ccc(-c2cc(-c3ccccn3)on2)c(Cl)c1		0.891 µM (active)
COc1ccc(CNc2nc(NCc3ccc(OC)cc3)c3ncn(C4CCCC4)c3n2)cc1		1.41 µM (active)
Cc1cc(NC(=O)C(C)SCC(=O)Nc2cccc(S(=O)(=O)N3CCCCCC3)c2)no1 (stereo not drawn)	-16.5% (inactive)	
COc1ccc2c(c1)C(=O)CC(c1ccccc1)O2 (stereo not drawn)	-5.17% (inactive)	
COc1cc(C2c3cc4c(cc3C(O)C3COC(=O)C23)OCO4)cc(OC)c1OC (stereo not drawn)	-8.49% (inactive)	
O=[N+]([O-])c1ccc(NS(=O)(=O)c2ccccc2)c(Cl)c1	-0.654% (inactive)	
COc1cccc2c1C(=O)c1c(O)c3c(c(O)c1C2=O)CC(O)(C(C)=NNC(=O)c1ccc(Cl)c(Cl)c1)CC3OC1CC(N)C(O)C(C)O1 (stereo not drawn)	-16.6% (inactive)	

Structure (SMILES)	activity change, negative = inhibition	Potency
CC(NC(=O)c1ccccc1)C(=O)Nc1ccccc1 (stereo not drawn)	2.25% (inactive)	
CC(=NNC(=S)N1CCCCCC1)c1ccccn1	-9.94% (inactive)	
O=C(Cc1ccc([N+](=O)[O-])cc1)NCCc1ccc2c(c1)OCO2	0.328% (inactive)	
OCC(O)C1OCOC(C(O)CO)C1O (stereo not drawn)	9.73% (inactive)	
CCOc1ccc(/C=C(/C#N)c2nnc(N3CCOCC3)n2-c2ccccc2)cc1OC	-3.57% (inactive)	
O=C(Cn1cnc2c(OCc3ccccc3)ncnc21)NCc1nc2ccccc2[nH]1	20.3% (inactive)	
Nc1ccc2[nH]c(=S)sc2c1	0.0587% (inactive)	
COc1ccc(OC)c(/C=C/C(=O)OCC(=O)Nc2ccc3c(c2)OCCO3)c1	-8.9% (inactive)	
COc1ccc(C(=O)c2c3ccc([N+](=O)[O-])cc3[n+]([O-])n2CCCN)cc1		0.794 µM (active)
CCCC(O)(c1ccccc1)C(c1ccccc1)c1ccccn1 (stereo not drawn)	0.751% (inactive)	
O=C(CCC(=O)N1CCN(S(=O)(=O)c2ccc(Cl)cc2)CC1)NCc1cccc(C(F)(F)F)c1		12.6 µM (active)
O=C1C[C@@H]2c3c(cccc3CN1Cc1ccccc1)C[C@@H](O)[C@H]2O	4.62% (inactive)	
COc1cccc(CNC(=O)c2nnn(CC(=O)Nc3cc(C)ccc3C)c2N)c1	-1.4% (inactive)	
CC(C)(C)OC(=O)N1CCC(C(=O)Nc2cccc(C(=O)NCCc3ccccc3)c2)CC1	21% (inactive)	
Cc1ccc2nc(-c3ccc(Br)cc3)cn2c1		2.82 µM (active)
O=C(O)c1ccc(Cn2cnc3c(=S)nc[nH]c32)cc1	-3.45% (inactive)	
CC(C)OC(=O)c1ccc(NCc2cc(O)ccc2O)cc1Cl	4.35% (inactive)	
O=C1CC(N2CCN(C(c3ccccc3)c3ccccc3)CC2)C(=O)N1 (stereo not drawn)	-0.34% (inactive)	
O=C(CCNC(=O)c1ccc(Cl)cc1)NC1CCCc2ccccc21 (stereo not drawn)		5.62 µM (active)
NC(=O)c1ncn([C@@H]2O[C@H](CNCc3cnc(N4CCOCC4)s3)[C@@H](O)[C@H]2O)n1	3.82% (inactive)	
COC(=O)c1cc(OCC(=O)NC2CCCc3ccccc32)cc(C(=O)OC)c1 (stereo not drawn)	1.62% (inactive)	
Cc1c(/C=N\NC(=O)c2cc3ccccc3o2)c2ccccc2n1C		3.55 µM (active)
O=C(NN=CC=Cc1ccccc1)C(O)C(O)C(=O)NN=CC=Cc1ccccc1 (stereo not drawn)	4.29% (inactive)	
O=C(NN=Cc1ccccc1O)NN=Cc1ccccc1O	-13.6% (inactive)	
Oc1c(CN2CCCC2)cc(COCc2ccccc2)c2cccnc12		4.47 µM (active)
Cc1ccsc1/C=N/Nc1ccc(Cl)nn1	11.8% (inactive)	
